# Experimental data as given in the supplement of paper PMC12632987.
# Over roughly 2,300 sequences, “median log2 fold change of GCK-ALFA target abundance (FLAG IP / Myc IP barcode read proportion)” has its median near 0.095; the lowest 2% begin near -0.47. The entries come from a sample that favours the lowest values as a whole.
# B1: LC3A_free_26_2152 (protein)
# chain: DIFIDLVELDKAIELLEKALKLLEEDKNASEELKKLVKEALKKAEEMTLESLEEAKKLVEEALKLLEKDKSLSEEKKKELKKLLEEALKLLEKNIEIAKS
# B2: LC3A_28_1030 (protein)
# chain: AALKAAAAAALAEARAQFEAGEEAVVTLDVGDVPTAEAKAVVTAFLAELRALSAEYGGRKVSVVINYDGDQATLDAIIDAAEAAEAEDPNLTVIIAYADN
# B3: LC3A_3_1549 (protein)
# chain: MEELLEETLKRLKEAGASEEVIEAVRKALQALIDRGYEEALKEFAREVEELIGLPDEILLDFAEEVLRAIEEEDLNEEELIERIKEIATIAKNEGEIIEL
# B4: LC3A_28_855 (protein)
# chain: SETRKSIEEAREELEKAREAKEPAVITVTVTSDVTEEEVEEVIELIKEAAEASKEVPDLTLIIDFEGEIDPEHLNRITDAADEAIKKNPKLNVIFALDEE
# B5: LC3A_147_414 (protein)
# chain: TVVEIDILVKSKEAVEKIKERMKEIVKELKAKGYKVKLEIKVEEVEPGVYLVDITIEIEAETKEDAEAAANFVLDKIDEMEEELKDEILGSLISVEIEEK
# B6: LC3A_127_214 (protein)
# chain: EKEKLIKELLELIRKAQELLAKPDYDLEEIRKLLEEAIKVAKELLKLDERFKPVLEDLESALKLVDQMENLSPAEQEEARERVSMLLDGAEIELLSLELK
# B7: LC3A_147_517 (protein)
# chain: YLVEVEIDMLLKNSKELAEEIAKEIEERLKEKGYKVEVELEFEEDEDGTIFADITIKVEAETLEEAKEVANEILDIIDELLEKNKDKILGALISVSITKK
# B8: LC3A_147_516 (protein)
# chain: YKVTVEIDLLLKNSKELAEEMAEEIKEYLESKGYEVEVELEFEEDEDGTIFAKITITVKAETKEEAEKVANEVLEKIDELLEKYKDKILGALISVSIEEE
# B9: LC3A_132_295 (protein)
# chain: MEEKAEKYLKELKALIAAAKANIDDDAKVTALLKEIEAKIEEAEKELTPEEVAKVFEEVADELWALSQVFDAAGKEQLALEADGLAIEAASLALRAKEKI
# B10: LC3A_45_1925 (protein)
# chain: MWEATLDVLVPRELAEKAYATAKELMAELEAEHGPDLRVDWATLDESYAASKDEEDVYLEIRIYHPDEQVALDAADRLEDELNAALGGKASSIISLKKLP
# B11: LC3A_free_8_2533 (protein)
# chain: KREEFVNKALELLDEFEEEIRKKAKELGLDELDILDLELLIGSLKIEVVELRDKPMEEILKTIEEGLEEIIEEAKELSEELAEKVEELAEEILEELKEMM
# B12: LC3A_147_503 (protein)
# chain: YLLKVDIDIIVKNAEEEVKKMVEEIEEELKKKGFEVKVKINIEQLDENTTYISINIEVKAKTKEEAEEAANYIIDKFDKYLEENKDKILGALISVEIEKE
# B13: LC3A_28_660 (protein)
# chain: SATREAADAAIAAARAAAARGEPAVITLTVTGDATPEDIDYVLAALEEIAAILAPIPGSAIVIDLEAGVDPEHRQRIIDKAEELEKRYPNVTVIIAEEEE
# B14: LC3A_3_1416 (protein)
# chain: MEEAKKKALEALKKAGHSEETLKALNELVDLLEARGAEEEAKEVLELVLENKDISSELLLEVLNEAIELLTVKKLSPEEVIKELKEELRIARNEEEIIEL
# B15: LC3A_3_1375 (protein)
# chain: SEELIEETLAYLREKGKSEETLEAVRRAMEALAEKGYEEALKTFAELLKEMEDLPDEILLDFAEDVLEAVENEDLNEEELIEFIKEEARVARSEGEIIEL
# B16: LC3A_free_8_2497 (protein)
# chain: SRQEIVDRLLELIDELEEELEEKAKELGLSELDILDITLELGSLKAEIISNSDEPLEVIREELEEGLEEIIELTEELSEELEELAEEGAEKILEELEELE
# B17: LC3A_28_1014 (protein)
# chain: SHMEERVAALIAEIEAALAKGEYVVATLTITPEDSLEEVKAAMERVGKAALEAAKKGIVDVVVDLEKGVSQEKLDAVMEAADELEKKAPKLNVVIALEEE
# B18: LC3A_free_0_2106 (protein)
# chain: MTVVGEVLAITEKALTPEQLKKVKEEMEKIAKELEEEYGMKVEVTVKEVDGRTVFTLKFSKEGLSIEEAIEIVDEVADKLEEKLKELGADVTIYTSVYEE
# B19: LC3A_17_544 (protein)
# chain: MEELKKELEKLLKKLEELVKELEKYDPEKAKKLKKQLEEAKKLIKAGKLREAAELLAKAAREAADAFEKLEPKYGTKASVLAMEASGLELEAIRILLKLE
# B20: LC3A_17_542 (protein)
# chain: MEEIKKELEELLKKLEKLVEKLAEYDPEKAKKLKKKLEEAKKLIKAGKLKEAAELLAEAAREAAEAWEELEPEYGTEASVYAMEASGLELEAIGILLKLD
# B21: LC3A_28_1074 (protein)
# chain: SAVEEENEKILKEAKEAKEKGEPAVITIKIDESDTDEDIEKKLETIREVAEILKDVEGAAIIIDLEGEKALSRLDEVADLADELEEKYPNLTVIIALDDE
# B22: LC3A_free_46_2358 (protein)
# chain: YKAEIDIDLLHEDKEVLEKAVEEIEKAAREIAEKYGLKVEIEKEFEKLPDGSYYARIRITLEGEDKEKVEEAVNELINEIDKISKKYDVASIISYEIEEK
# B23: LC3A_free_8_2524 (protein)
# chain: SKQEFANKATEVLDELEEKLRKALEELGASRLDILEAEVLVGSIIAEVISLSDKEPEEQLKAIKEGLKDLVEELEKYKETVKKLADEALKKIEEIKKELE
# B24: LC3A_147_445 (protein)
# chain: VKVEVTIGVLMKNKPEVGDELVEKLRETAEAAGAEVEVEVEREKIDENTVYLLIKLTLTTETREAAEALANKVIDTVEEFAEKHKDEILGYIISVEISEA
# B25: LC3A_127_188 (protein)
# chain: EIEKLIKELLKELEKLSELLSSPDFDLEEAEKLAKKILKLAKELEKLDPRFKPLVEDAKELLKIIEEMKNASPAEQEELKEHALMLVEGMEIEALSLELK
# B26: LC3A_free_46_2376 (protein)
# chain: YKIEIDIYFSAMSKEKAEEMAEEIKKAAEEISKKTGVKIEVEVKIITDENGETWLEVKVTIEGEDKEKALKAATELIDKFDEIAEKHGVSLIISVEEIDE
# B27: LC3A_59_2018 (protein)
# chain: SEELEALRERLREAVDDIDAFVAIVREGLERFRDDPERVRALLRAAMDVIVEELGMDPEEAEKTLAEMLAIWETEPDKEEAIARVTELVRDTLLLTPIEE
# B28: LC3A_free_8_2515 (protein)
# chain: MNQEFANKATEILEELEEKLVELLKEKGASELDILEAELLIGSAIAEVISLSDKSPEEILKAIRESLEELVEELEEHREEVKELAEEALKKIEEKKKELE
# B29: LC3A_3_1855 (protein)
# chain: MEEIIEEALKLLKELGRSEETIEAARKLLEALKERGFEEAAKVLLEELKKLKNVSDEDLLEMFNELLKALEEEDLNEEEAIELIKSEARVLLNAEEIEEL
# Molecular target: MAP1LC3A, Q9H492
# Assay: median log2 fold change of GCK-ALFA target abundance (FLAG IP / Myc IP barcode read proportion) (log2 ratio); each designed protein is fused to an ALFA-tag nanobody in HEK293 cells to bring the named protein to FLAG-tagged glucokinase (GCK); Myc marks an untargeted standard; higher = target protein stabilised (more abundant)
# Conditions: target protein: 3xFLAG-MCP-GCK-ALFA reporter; HEK293 landing pad (RPLP)
# Outline: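 An ALFA-nanobody-fused binder library was recombined into HEK293 landing-pad cells and induced with 2 μg mL^−1 doxycycline. Cells were transfected with a plasmid expressing a FLAG-tagged target and a Myc-tagged standard. After 48 h, lysates underwent anti-FLAG and anti-Myc immunoprecipitation, and circular RNA barcodes were reverse transcribed, amplified and sequenced. Target abundance is the per-binder median log2 ratio of FLAG to Myc barcode read proportions. Barcodes needed ≥10^−7 proportion in both replicates, binders ≥3 barcodes per replicate, and a 10^−6 pseudocount was added; the two replicates were pooled.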
row,Binder,median log2 fold change
1,B1,0.192
2,B2,-0.268
3,B3,0.258
4,B4,0.127
5,B5,-0.515
6,B6,0.409
7,B7,-0.778
8,B8,-0.0638
9,B9,0.0471
10,B10,-0.101
11,B11,-0.133
12,B12,-0.665
13,B13,0.104
14,B14,0.297
15,B15,0.306
16,B16,-0.679
17,B17,-0.297
18,B18,-0.0524
19,B19,0.0592
20,B20,-0.71
21,B21,0.0473
22,B22,-0.026
23,B23,-0.575
24,B24,-0.265
25,B25,0.156
26,B26,-0.231
27,B27,-0.587
28,B28,0.159
29,B29,0.224
